Records with an inconclusive call do not appear. The source made the active and inactive calls. Calls come from the whole dose curve; as a rule, active = well fitted curve in the direction sought with a large enough effect; inconclusive = small, poorly fitted or top-dose-only effect, or another doubt; inactive = no such curve, though single readings can be large or run the other way.
Molecular target: Metallo-beta-lactamase type 2 (Klebsiella pneumoniae) (UniProt C7C422)
Experiment: qHTS to identify inhibitors of the New Delhi Metallo-beta-lactamase (NDM): assay validation screen against the NCATS LOPAC Collection (AID 1794843)
Settings: NDM-1 enzyme, nitrocefin hydrolysis, absorbance 485 nm; series mostly up to 38.4 µM; activity change, negative = inhibition: at the top concentration
Procedure, shortened: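 Absorbance at 485 nm from nitrocefin turnover (50 uM solution added), read at plateau, gives the read-out. Compounds in DMSO were incubated first with 2 nM final NDM-1 in pH 7.0 HEPES buffer containing 1 uM ZnSO4 and 0.01% Tween20.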
% is set by controls: 0 for no effect and ±100 for the full control effect.

Sequence of Metallo-beta-lactamase type 2 (Klebsiella pneumoniae) (C7C422 whole entry, looked up): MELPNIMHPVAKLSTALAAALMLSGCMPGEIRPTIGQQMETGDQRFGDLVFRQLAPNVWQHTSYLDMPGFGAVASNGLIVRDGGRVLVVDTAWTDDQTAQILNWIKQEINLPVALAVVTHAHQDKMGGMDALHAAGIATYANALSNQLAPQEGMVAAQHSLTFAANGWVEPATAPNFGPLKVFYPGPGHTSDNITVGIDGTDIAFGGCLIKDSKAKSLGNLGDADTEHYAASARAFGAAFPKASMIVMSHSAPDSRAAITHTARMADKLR

| Structure (SMILES) | activity change, negative = inhibition |
| --- | --- |
| O=C1/C(=C/c2ccsc2)CC/C1=C\c1cccs1 | 0.403% (inactive) |
| Nc1nc(OCC2CCCCC2)c2[nH]cnc2n1 | -14% (inactive) |
| CN(C)c1nc(N)c(C(=O)N=C(N)N)nc1Cl | 4.64% (inactive) |
| C[C@@H](CN1CCC(Cc2ccccc2)CC1)[C@@H](O)c1ccc(O)cc1 | 1.53% (inactive) |
| NC[C@@H]1O[C@H](C23CC4CC(CC(C4)C2)C3)Cc2c1ccc(O)c2O | 1.02% (inactive) |
| O=C(O)CC1CCCc2ccccc2C1O (configuration not stated) | 1.48% (inactive) |
| O=S(=O)(c1cccc2c(I)cccc12)N1CCCNCC1 | -6.29% (inactive) |
| CN1CCc2cc(NC(=O)Nc3cccnc3)ccc21 | -18.2% (inactive) |
| O=C(Nc1ccccc1)c1cc([N+](=O)[O-])ccc1Cl | -0.646% (inactive) |
| CC[C@H]1OC(=O)[C@H](C)[C@@H](O[C@H]2C[C@@](C)(OC)[C@@H](O)[C@H](C)O2)[C@H](C)[C@@H](O[C@@H]2O[C@H](C)C[C@H](NC)[C@H]2O)[C@](C)(O)C[C@@H](C)CN(C)[C@H](C)[C@@H](O)[C@]1(C)O | 6.79% (inactive) |
| COc1cc(SC)ccc1C(=O)N1CCC(Cc2ccccc2)CC1 | 0.498% (inactive) |
| C=CC(N)CCC(=O)O (configuration not stated) | 0.364% (inactive) |
| Nc1nc(Cl)nc2c1ncn2[C@@H]1O[C@H](COP(=O)(O)OP(=O)(O)OP(=O)(O)O)[C@@H](O)[C@H]1O | -19.9% (inactive) |
| CC(C)CC(NP(=O)(O)O[C@@H]1O[C@@H](C)[C@H](O)[C@@H](O)[C@H]1O)C(=O)NC(Cc1c[nH]c2ccccc12)C(=O)O (some centres not stated) | -6.24% (inactive) |
| NCCCCCCCCCCN | 1.77% (inactive) |
| CN1C2CCC1CC(OC(=O)C(O)c1ccccc1)C2 (configuration not stated) | -1.47% (inactive) |
| Cn1c(=O)c2[nH]c(-c3ccccc3)nc2n(C)c1=O | -0.841% (inactive) |

Source: PubChem BioAssay (NCATS)
